{"source": "PubChem BioAssay (Tox21)", "note": "Where “and” joins values, the source holds several entries; their conditions need not be identical. Equal entries are not always repeated. Results filed as inconclusive are left out. Unmarked numbers belong to inactive results. Calls of active or inactive are those of the source. Calls come from the whole dose curve. % is set by controls: 0 for no effect and ±100 for the full control effect; potency is the fitted concentration of half-maximal effect."}
{"assay": "qHTS assay for small molecule agonists of the p53 signaling pathway (AID 651631); note: nearly all actives have a fitted effect of over 15% in size", "settings": "HCT-116 p53RE-bla reporter, beta-lactamase FRET ratio, 16 h; series mostly up to 73.3 µM; activation: at the top concentration", "excerpt": "U.S. Tox21 Program National Center for Advancing Translational Sciences [NCATS] NIH Chemical Genomics Center [NCGC] U.S. Environmental Protection Agency [EPA] National Institutes of Environmental Health Sciences [NIEHS] National Toxicology Program [NTP] U.S. Food and Drug Administration [FDA] Tox21 Assay Overview: p53, a tumor suppressor protein, is activated following cellular insult, including DNA damage and other cellular stresses. The activation of p53 regulates cell fate by inducing DNA repair, cell cycle arrest, apoptosis, or cellular senescence. The activation of p53, therefore, is a good indicator of DNA damage and other cellular stresses. The CellSensor p53RE-bla HCT-116 cell line (Invitrogen) contains a stably integrated beta-lactamase reporter gene under control of the p53 response elements. The activation of the reporter gene under culture conditions can be detected by fluorescence intensity. This cell line was used to screen the Tox21 compound library in a 1536-well plate format and to identify agonists that activate the p53 signaling pathway.\nTox21 Assay Protocol Summary: The p53RE-bla cells were dispensed at 4,000 cells/5 ul/well in 1536-well black wall/clear bottom plates using a Multidrop dispenser. After the assay plates were incubated at a 37 C/5% CO2 incubator for 5 hours, 23 nL of compounds dissolved in DMSO, positive controls or DMSO only was transferred to the assay plate by a pin tool. The plates were incubated at 37 C for 16 hours. After 1 uL of LiveBLAzerTM B/G FRET substrate was added using a Flying Reagent Dispenser, the plates were incubated at room temperature for 2 hours, and fluorescence intensity was measured by an Envision plate reader."}
{"smiles": "CC1(C)[C@H]2CC[C@]1(C)[C@H](O)C2", "activation": "-1.77%"}
{"smiles": "c1ccc(CNCc2ccccc2)cc1", "activation": "-1.61%"}
{"smiles": "O=C(O)COC(=O)Cc1ccccc1Nc1c(Cl)cccc1Cl", "activation": "8.18% [at 34.7 µM]"}
{"smiles": "O=C(/C=C/c1ccc(O)c(O)c1)O[C@@H]1C[C@](O)(C(=O)O)C[C@@H](O)[C@H]1O", "activation": "-4.62% [at 95.1 µM]"}
{"smiles": "O=C(O)/C=C/c1cnc[nH]1", "activation": "-6.47%"}
{"smiles": "Cl/C(=C\\n1cncn1)c1ccc(Cl)cc1Cl", "activation": "-3.3%"}
{"smiles": "CCC(=O)OC(C)(C)C1CC=C(C)CC1", "note": "(stereo not given)", "activation": "4.07%"}
{"smiles": "N#CCc1cccc(C(F)(F)F)c1", "activation": "-0.618%"}
{"smiles": "CCCCCCCCCC=O", "activation": "-1.5%"}
{"smiles": "CC/C(=C\\C(=N/O)C(N)=O)C(C)[N+](=O)[O-]", "note": "(stereo not given)", "activation": "-1.94%"}
{"smiles": "C[Si](C)O[Si](C)(C)O[Si](C)(C)O[Si](C)C", "activation": "-2.21%"}
{"smiles": "O=C1[C@H](CC[C@H](O)c2ccc(F)cc2)[C@@H](c2ccc(O)cc2)N1c1ccc(F)cc1", "activation": "-4.37%"}
{"smiles": "O=c1c2ccccc2nnn1CCl", "activation": "-1.7%"}
{"smiles": "O=c1[nH]cnc2ccccc12", "activation": "-3.76% [at 95.1 µM]"}
{"smiles": "Nc1cnn([C@@H]2O[C@H](CO)[C@@H](O)[C@H]2O)c(=O)n1", "Potency": "1.94 µM (active)"}
{"smiles": "Cc1ccc(C)o1", "activation": "-6.01% [at 95.1 µM]"}
{"smiles": "CC(C)c1ccccc1C(C)C", "activation": "-1.88%"}
{"smiles": "O=S(=O)(O)c1ccc(O)c2ncccc12", "activation": "-1.64%"}
{"smiles": "CCOC(=S)SSC(=S)OCC", "activation": "-1.71%"}
{"smiles": "CCCOc1ccc2nc(NC(=O)OC)[nH]c2c1", "Potency": "0.298 µM (active)"}
{"smiles": "O=C(O)Cc1cc(I)c(Oc2ccc(O)c(I)c2)c(I)c1", "Potency": "4.52 µM (active) and 24.3 µM (active)"}
{"smiles": "Cc1ccc(C(C)c2ccc(C)c(C)c2)cc1C", "activation": "-2.63%"}
{"smiles": "CCCC(C)C", "activation": "-2.98% [at 95.1 µM]"}
{"smiles": "C1CCC2OC2C1", "note": "(stereo not given)", "activation": "-4.46% [at 95.1 µM]"}
{"smiles": "N#Cc1c(F)cccc1F", "activation": "-2.17%"}
{"smiles": "COCCOCCOCCOCCOC", "activation": "1.74%"}
{"smiles": "CCCCOC(O)CC", "note": "(stereo not given)", "activation": "-0.68%"}
{"smiles": "CNS(=O)(=O)Cc1ccc2[nH]cc(CCN(C)C)c2c1", "activation": "0.768%"}
{"smiles": "CCCCCCc1ccc(N)cc1", "activation": "-4.47%"}
{"smiles": "CCCCOc1cc(C(=O)OCCN(CC)CC)ccc1N", "activation": "-3.18% [at 34.7 µM]"}
{"smiles": "N#Cc1cc2ccccc2c2ccccc12", "activation": "7.39% [at 95.1 µM]"}
{"smiles": "O=C(CC(=O)c1ccccc1)c1ccccc1", "activation": "4.43% [at 95.1 µM]"}
{"smiles": "CCCCCCOC(=O)CCC", "activation": "-0.956%"}
{"smiles": "Cn1c(=O)c2c(ncn2CC(O)CO)n(C)c1=O", "note": "(stereo not given)", "activation": "-1.79% [at 34.7 µM]"}
{"smiles": "Oc1ccc(Sc2ccc(O)cc2)cc1", "Potency": "57.2 µM (active)"}
{"smiles": "CC(=O)CC(=O)c1ccccc1", "activation": "-2.2% [at 95.1 µM]"}
{"smiles": "CC(=O)c1ccc2c(c1)[C@H](NC(=O)c1ccc(F)cc1)[C@@H](O)C(C)(C)O2", "activation": "-3.95%"}
{"smiles": "CC(=O)OCCc1ccccc1", "activation": "0.877%"}
{"smiles": "CN1CCN(C2=Nc3ccccc3Sc3ccc(Cl)cc32)CC1", "activation": "2.04%"}
{"smiles": "CCN(CC)C(C)=O", "activation": "2.42% [at 95.1 µM]"}
